Assay outcomes as filed in PubChem.
KAT2A inh – blocks human GCN5L2 histone acetyltransferase | Q92830 | GCN5L2 HAT assay, ThioGlo1 CoA-SH fluorescence | Potency, µM (titrated, usually from 58.9 µM), for inactives: at the top dose activity change, negative = inhibition, most hits filed as inhibitors | 390,000 tested, 0.21% active | AID 504327
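qHTS, 1536-well. 20nM enzyme, pH 7.5 HEPES/EDTA/Tween-20 buffer; 15 min compound preinc., RT. Start: 75uM H3(1-25), 70uM AcCoA, 50uM ThioGlo1. Read Ex340/Em540 at t=0 (autofluorescence flag) and t=20 min.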
BLM inh – Bloom syndrome helicase (human) inhibition. 350,000 tested, 0.2% active. recombinant BLM DNA unwinding, fluorescence dequenching. Potency, µM (titrated, usually from 56.1 µM), inactives show at the highest dose activity change, negative = inhibition, usual class: inhibitors. P54132;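 further: plate controls were vehicle for no effect and no enzyme for full effect; nearly all actives have a fitted effect of over 35% in size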
TDP1 inh – inhibitors of human tyrosyl-DNA phosphodiesterase TDP1. Q9NUW8. recombinant TDP1, AlphaScreen DNA substrate cleavage. Potency, µM (titrated, usually from 130 µM), inactives show at the top dose activity change, negative = inhibition, hits mostly inhibitors. 350,000 tested, 0.28% active. AID 485290; further: nearly all actives have a fitted effect of over 40% in size
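Tdp1 1 nM final; 15 min RT w/ cpd; substrate 15 nM, 5 min; beads 10 ug/ml, 10 min; AlphaScreen read. Neg ctrl: no enzyme.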
APEX1 inh – APE1 (human) endonuclease inhibition. P27695. recombinant APE1, TAMRA/BHQ-2 abasic DNA cleavage fluorescence. Potency, µM (titrated, usually from 65.8 µM), for the others: at the top dose activity change, negative = inhibition, most hits filed as inhibitors. 350,000 tested, 0.35% active. AID 2517;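 further: plate controls were vehicle for no effect and reference inhibitor for full effect; nearly all actives have a fitted effect of over 55% in size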
Target sequence (P27695 whole entry, looked up): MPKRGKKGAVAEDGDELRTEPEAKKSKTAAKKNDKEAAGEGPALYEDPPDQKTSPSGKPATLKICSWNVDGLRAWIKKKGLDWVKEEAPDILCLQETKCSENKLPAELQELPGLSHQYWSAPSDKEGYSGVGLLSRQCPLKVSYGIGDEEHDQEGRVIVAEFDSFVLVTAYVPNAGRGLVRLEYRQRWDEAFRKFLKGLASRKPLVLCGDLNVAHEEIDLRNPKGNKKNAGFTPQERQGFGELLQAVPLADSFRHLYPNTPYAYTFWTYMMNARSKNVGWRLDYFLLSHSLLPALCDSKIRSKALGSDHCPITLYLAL
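Kinetic fluorescence read (525 ex/598 em nm, three reads 60 s apart) of AP-site incision; signal = third minus first read. Enzyme 0.75 nM, dual-labelled THF duplex 50 nM, compound preincubation 15 min RT.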
RECQ1 helicase – inhibitors of human RECQ1 DNA helicase | P46063 | RECQ1 DNA unwinding, red fluorescence kinetic read | Potency, µM (doses to about 57.3 µM), for the others: top-dose activity, negative = inhibition, hits mostly inhibitors | 240,000 tested, 0.54% active;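 further: plate controls were vehicle for no effect and no enzyme for full effect; nearly all actives have a fitted effect of over 30% in size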
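50 nM RECQ1T1 preincubated 15 min with compound in Tris pH 8.0 buffer with MgCl2, DTT, Tween-20 and 2.5 ug/ml poly(dI-dC); started with 200 nM TAMRA/BHQ-2 forked duplex and 2 mM ATP. Unwinding read as fluorescence (525/598 nm), two reads 2 h apart.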
JMJD2E inh – inhibitors of human JMJD2E histone demethylase; JMJD2E catalytic domain, FDH-coupled NADH fluorescence (FDH is formaldehyde dehydrogenase); Potency, µM (doses to about 57.1 µM), inactives show at the highest dose activity change, negative = inhibition, actives largely listed as inhibitors; 230,000 tested, 1.6% active; active means well fitted inhibition curve with a large enough effect, not every such curve was filed as active; inconclusive means small, poorly fitted or top-dose-only effect, or another doubt; inactive means no such curve, though single readings can be large or run the other way;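 further: 0% = wells with enzyme and -100% = buffer wells without enzyme; nearly all actives have a fitted effect of over 50% in size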
Target sequence (B2RXH2 1-337 limits assumed): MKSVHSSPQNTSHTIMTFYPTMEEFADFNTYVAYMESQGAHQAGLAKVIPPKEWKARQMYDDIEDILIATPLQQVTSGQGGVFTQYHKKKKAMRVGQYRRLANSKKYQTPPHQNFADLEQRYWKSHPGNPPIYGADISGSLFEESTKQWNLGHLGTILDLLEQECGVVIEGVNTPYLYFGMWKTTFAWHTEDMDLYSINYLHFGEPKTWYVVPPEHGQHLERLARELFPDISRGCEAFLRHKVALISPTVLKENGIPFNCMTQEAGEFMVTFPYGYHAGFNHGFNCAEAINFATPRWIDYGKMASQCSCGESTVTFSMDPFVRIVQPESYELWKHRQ
Starred values were filed as active, the others as inactive; ! = repeats disagree; [ ] = remark or other dose. The entries come from a sample that favours hits as a whole. Unless noted, the call rests on the fitted dose curve; in most records, active means well fitted curve in the direction sought with a large enough effect; inconclusive means small, poorly fitted or top-dose-only effect, or another doubt; inactive means no such curve, though single readings can be large; an effect the other way counts as inactive or inconclusive. Unless noted, on the % scale 0 is the no-effect control and ±100 the full control effect; potency means the concentration at half of the fitted maximal effect.

For CCNc1nc(NCC)n2c(SCC(=O)Nc3ccccc3C(F)(F)F)nnc2n1 the results were KAT2A inh -5% and APEX1 inh 21µM*.
O=C1CCCC2=C1C(c1ccc(O)cc1)c1c(ccc3ccccc13)N2 (stereo unspecified) was read as KAT2A inh -4%, BLM inh -22%, TDP1 inh 8%, APEX1 inh -4%, RECQ1 helicase -19% and JMJD2E inh inconclusive.
Oc1cc(Nc2ccc(N3CCCCC3)cc2)cc2cccnc12 was read as KAT2A inh -6% and APEX1 inh -13%.
Screening CC[C@H](C)[C@H](N)C(=O)N[C@@H](CC(N)=O)C(=O)N1CCC[C@H]1C(=O)N[C@H](C(=O)N[C@@H](Cc1ccc(O)cc1)C(=O)N[C@@H](CCCN=C(N)N)C(=O)N[C@@H](CC(C)C)C(=O)N[C@@H](CCCN=C(N)N)C(=O)N[C@@H](Cc1ccc(O)cc1)C(N)=O)[C@@H](C)CC returned KAT2A inh -2%, BLM inh 1%, TDP1 inh 11%, APEX1 inh -2% and RECQ1 helicase -9%.
For CC1CC(C)CN(c2oc(-c3ccc(OCc4ccccc4Cl)cc3)nc2C#N)C1 (stereo unspecified) the results were TDP1 inh 5%.
`S=c1[nH]nc(Nc2cccc3ccccc23)s1` gave KAT2A inh inconclusive, BLM inh 0%, TDP1 inh 15%, APEX1 inh -3%, RECQ1 helicase -5% and JMJD2E inh 25µM*.
Cc1cccc(CSc2nnc(-c3ccco3)o2)c1 was read as KAT2A inh -28%, BLM inh 2%, TDP1 inh 3%, APEX1 inh -8%, RECQ1 helicase inactive and JMJD2E inh -15%.
CC1CC(C)CN(c2ccc([N+](=O)[O-])cc2-c2nn[nH]n2)C1 (stereo unspecified) was read as KAT2A inh -5%, BLM inh 2%, TDP1 inh 0%, APEX1 inh -2%, RECQ1 helicase -7% and JMJD2E inh 3.2µM*.
CCS(=O)(=O)N1CCc2cc(C(=O)NC(C)c3ccccc3)ccc21 (stereo unspecified) was read as KAT2A inh -4%, BLM inh -3% and TDP1 inh 6%.
`CCc1n(CC(O)COCC2CC=CCC2)c2ccccc2[n+]1C` (stereo unspecified) gave KAT2A inh -1%, BLM inh 5%, TDP1 inh 0%, APEX1 inh 3%, RECQ1 helicase -3% and JMJD2E inh 11µM*.
`c1nc(NC2CCNCC2)c2cc(-c3ccoc3)ccc2n1` gave KAT2A inh 20µM*, BLM inh 57%, APEX1 inh 0% and RECQ1 helicase 8%.
Screening Cc1cccc(N(C)C(=O)CN(C)S(=O)(=O)c2ccc3[nH]c4c(c3c2)CCCC4)c1 returned KAT2A inh -12%, BLM inh -15% and TDP1 inh 9%.
`COc1ccc(/C=C2\SC(=S)N(CCCC(=O)Nc3ccc(C(=O)O)cc3)C2=O)cc1OC` gave KAT2A inh inconclusive, BLM inh -19%, TDP1 inh 50µM* and APEX1 inh inconclusive.
`O=C1NC(=O)/C(=C/c2cccn2-c2ccc(P(O)O)cc2)N1` gave APEX1 inh 38%.
For CCn1nc(-c2ccc(C)cc2)nc2c(=O)n(C)c(=O)nc1-2 the results were TDP1 inh 0%.
For CCSc1n[nH]c(=S)s1 the results were KAT2A inh 32µM*, BLM inh -6%, TDP1 inh 10%, APEX1 inh -4%, RECQ1 helicase -1% and JMJD2E inh 25µM*.
Screening CC1(C)Oc2ccc3ccc(=O)oc3c2C(N2CCCCC2)C1O (stereo unspecified) returned KAT2A inh -22%, BLM inh -3%, TDP1 inh 2%, APEX1 inh -1%, RECQ1 helicase -5% and JMJD2E inh inconclusive.
`Cc1cccc(N2CCN(C(=O)C3CCN(S(=O)(=O)c4cccs4)CC3)CC2)c1C` gave KAT2A inh -9%, BLM inh -4% and TDP1 inh 2%.
Cc1cc(NS(=O)(=O)c2ccc(NC(=O)CSc3nc4sc(C)c(C)c4c(=O)[nH]3)cc2)no1 was read as KAT2A inh 14µM*, BLM inh -9%, TDP1 inh 5%, APEX1 inh 10%, RECQ1 helicase -10% and JMJD2E inh 2%.
`C/C=C1\[C@H]2C=C(C)C[C@]1(N)c1ccc(=O)[nH]c1C2` gave APEX1 inh 2%.
`COC(=O)c1cc(-c2ccccc2)sc1N` gave KAT2A inh 0%, BLM inh -6%, TDP1 inh 6%, APEX1 inh 24%, RECQ1 helicase -2% and JMJD2E inh -7%.
O=C(NC1CC1)c1cc(-c2cccs2)on1 was read as APEX1 inh 9%.
`COc1ccc(N2CC(C(=O)N/N=C/c3cc([N+](=O)[O-])ccc3O)CC2=O)cc1` (stereo unspecified) gave KAT2A inh -7%, BLM inh -7%, TDP1 inh 8%, APEX1 inh 4%, RECQ1 helicase 9% and JMJD2E inh 25µM*.
O=C1CCc2cc(Cl)c(S(=O)(=O)Nc3ccc(Cl)c(Cl)c3)cc2N1 was read as TDP1 inh 1%.
Screening Cc1ccc(-n2c(Cc3cccn3C)nnc2SCC(N)=O)cc1 returned KAT2A inh 3%, BLM inh 0%, TDP1 inh 5%, APEX1 inh 0%, RECQ1 helicase inactive and JMJD2E inh -5%.
NNc1nc2c(Cl)c(Cl)ccc2s1 was read as KAT2A inh -25%, BLM inh -27%, TDP1 inh inconclusive, APEX1 inh 3.2µM*, RECQ1 helicase -27% and JMJD2E inh -14%.
O=C(O)CCc1ccc(S(=O)(=O)Nc2cc(C(F)(F)F)ccc2N2CCCC2)cc1 was read as KAT2A inh -6%, TDP1 inh 18µM* and APEX1 inh inconclusive.
For Nc1ccccc1Nc1cc(-c2ccccc2)[nH]n1 the results were KAT2A inh -4%, BLM inh -5%, TDP1 inh 8%, APEX1 inh -2%, RECQ1 helicase -6% and JMJD2E inh 20µM*.
COc1ccc(C(=O)COC(=O)/C=C/c2ccc(S(=O)(=O)Nc3cccc(S(N)(=O)=O)c3)cc2)cc1 was read as KAT2A inh -8%, BLM inh -8%, TDP1 inh 6%, APEX1 inh -3%, RECQ1 helicase -16% and JMJD2E inh -8%.
`NC(=O)CSc1nnc(Cn2c(=O)sc3ccccc32)n1-c1cccc(Cl)c1` gave KAT2A inh 3%, BLM inh -2%, TDP1 inh 6%, APEX1 inh -1%, RECQ1 helicase -9% and JMJD2E inh -9%.
Screening CCCc1c(C)[nH]c2ccc(C(=O)O)cc2c1=S returned KAT2A inh 2%, BLM inh -10%, TDP1 inh inconclusive, APEX1 inh 22µM*, RECQ1 helicase 14µM* and JMJD2E inh inconclusive.
`O=C(NCC(O)CO)c1c(I)c(C(=O)NCC(O)CO)c(I)c(N(CCO)C(=O)CO)c1I` (stereo unspecified) gave APEX1 inh 2%[21 µM].
